Only some compounds are listed: those with a hit (about 1.1% of all), similar ones and a draw of the others.
Mtb BioA inh – blocks M. tuberculosis BioA enzyme activity; purified M. tuberculosis BioA enzyme, plate reader; inhibition, % at 9.99 µM; 360,000 tested, 0.096% active; AID 602481; in the data active means inhibition above about 40%; inconclusive means no clear call, values can overlap the other calls
BJeLR viability – BJeLR cell viability loss. BJeLR (HRASV12) viability, CellTiter-Glo ATP luminescence, 48 h. inhibition, % (no concentration beside the values). 300,000 tested, 0.17% active. AID 1554; in the data active means inhibition above about 50%; inconclusive means no clear call, values can overlap the other calls
Yp Topo-I inh – inhibitors of Yersinia pestis topoisomerase I; Y. pestis Topo-I cleavage product accumulation, plate reader; activity, % at 10 µM; 360,000 tested, 0.064% active; in the data active means activity above about 50%, passing the limit was not always enough; inconclusive means no clear call, values can overlap the other calls
SARS 3CLpro inh – SARS-CoV 3CLpro protease inhibition | P0C6X7 | recombinant SARS-CoV 3CLpro, quenched FRET peptide cleavage | inhibition, % at 6 µM | 290,000 tested, 0.14% active | AID 1706; in the data active means inhibition above about 12%
PfHsp40 yeast – rescue of PfHsp40-mediated yeast toxicity | S. cerevisiae expressing PfHsp40, growth rescue, ATP luminescence | growth rescue, % at 12.5 µM | 340,000 tested, 0.68% active | AID 504582; in the data active means growth rescue above about 28%, passing the limit was not always enough; inconclusive means no clear call, values can overlap the other calls;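 further: yeast W303a lacking pdr1 and pdr3 grown in galactose medium; growth measured after three days at 30 °C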
MazEF act – activators of E. coli MazEF toxin-antitoxin RNase; P0AE70; FAM/BHQ RNA-DNA oligo cleavage fluorescence, 5 h; activation, % at 20 µM; 350,000 tested, 0.32% active; in the data active means activation above about 50%
Target sequence (P0AE70 whole entry, looked up): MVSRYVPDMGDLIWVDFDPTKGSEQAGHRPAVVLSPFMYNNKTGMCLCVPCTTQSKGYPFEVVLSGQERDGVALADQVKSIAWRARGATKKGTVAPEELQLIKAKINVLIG
Active calls of the source: *; ? = inconclusive; / = no result shown.

SMILES	Mtb BioA inh	BJeLR viability	Yp Topo-I inh	SARS 3CLpro inh	PfHsp40 yeast	MazEF act
CSc1ccc(CN(C)C(=O)c2cc3ccccc3o2)cc1	3	-3	54*	-3	4	1
Cc1cccc(C)c1OCc1cc(C(=O)N2CCC(C3CCCCC3)C2)no1 (stereo not drawn)	-2	3	55*	7	4	-10
COCC#Cc1cnc2c(c1)C(=O)N([C@H](C)CO)C[C@H](C)[C@@H](CN(C)C(=O)c1ccc3c(c1)OCO3)O2	-1	/	/	/	/	/
O=[N+]([O-])c1ccc(Cl)c(-c2ccc(/C=N/c3c(-c4ccco4)nc4ccccn34)o2)c1	-1	7	-14	1	1	95*
O=C(Nc1cccc(Cl)c1)c1ccc2c(c1)SC1=NS(=O)(=O)CCN12	/	/	-3	-1	-1	136*
CCn1c(=O)c(CCC(=O)N2CCN(c3ccccn3)CC2)c(C)c2c(C)nn(-c3ccccc3)c21	1	-13	6	5	45*	-8
Nc1cc(Cl)cc2c1-c1ccc(Cl)cc1C2	-2	/	-2	/	0	65*
CCN(CC(=O)Nc1cc(Cl)ccc1C)C(=O)C1CCN(c2ncnc3sc(C)c(C)c23)CC1	0	/	34	/	/	-29
COC(=O)c1ccc([C@H](NC(=O)c2ccco2)[C@]2(C)C[C@H]2C2CCCCC2)cc1	-1	-2	39	/	68*	-10
Clc1ccc(CCC(Cn2ccnc2)Sc2c(Cl)cccc2Cl)cc1 (stereo not drawn)	1	/	47	/	120*	-3
N[C@@H]1C[C@H]1c1ccccc1	1	/	5	/	44*	2
CCSc1ncc(Cl)c(C(=O)Nc2sc3c(c2C(=O)NCc2cccnc2)CCCC3)n1	/	1	0	-1	0	112*
CCN1CCN(c2cc(C)c3cc(NC(=O)c4ccncc4)ccc3n2)CC1	0	0	-2	/	0	7
Cc1cccc(NC(=O)c2ccc(NCC3CCCO3)c([N+](=O)[O-])c2)c1 (stereo not drawn)	/	6	5	-1	0	121*
Cc1cc(C)c2cc3c(N)c(C(=O)N4CCOCC4)sc3nc2c1	/	-4	-7	0	0	15
Clc1ccc2[nH]c3c(NCCN4CCOCC4)ncnc3c2c1	1	-4	-4	3	-1	0
O=C(/C=C/c1ccccc1)NC(=S)NNC(=O)c1ccco1	1	-9	-4	1	35*	-4
C[C@@]12C(=O)Nc3cc(Cl)ccc3C(=O)N1[C@H]1c3ccccc3OC[C@@H]1[C@@H]2c1ccccc1	0	/	9	/	1	-2
COc1cccc(NC(=O)N(C)C[C@H]2Oc3ncc(C4=CCCCC4)cc3C(=O)N([C@@H](C)CO)C[C@H]2C)c1	2	/	/	/	/	/
CC(NC(=O)CN(C)S(=O)(=O)c1cccc2nsnc12)c1ccccc1 (stereo not drawn)	1	6	-4	-1	1	97*
COc1cc(C(C)=O)ccc1Oc1ncnc2c1cnn2-c1ccc(C)c(C)c1	0	14	26	1	-1	-6
Clc1cccc(CSc2nnc(-c3sccc3-n3cccc3)o2)c1	-1	-5	58*	6	0	-5
CCNC(=O)C[C@@H]1CC[C@@H]2[C@@H](COc3ccc(NC(=O)Nc4cccc(Cl)c4)cc3C(=O)N2C)O1	1	/	/	/	/	/
CCN(CC)c1ccc(/C=C2/C(=O)c3ccc(C(=O)O)cc3C2=O)cc1	/	/	-14	-9	-1	74*
C[C@@H]1CCCCO[C@@H](CN(C)Cc2ccc(C(F)(F)F)cc2)[C@H](C)CN([C@@H](C)CO)C(=O)c2cc(NC(=O)NC3CCCCC3)ccc2O1	-1	/	/	/	/	/
SMILES	Mtb BioA inh	BJeLR viability	Yp Topo-I inh	SARS 3CLpro inh	PfHsp40 yeast	MazEF act
CC(C)(C)c1cc(CCC(=O)NNC(=S)NC(=O)c2ccccc2)cc(C(C)(C)C)c1O	/	10	4	4	508*	-1
Cc1c(C(=O)O)cccc1-c1ccc(/C=N/n2cnnc2)o1	1	8	4	-3	0	-6
NC1=NC[C@H](Cc2ccc(O)cc2)N1CCc1cccc(F)c1	2	-5	1	/	?	6
O=C(O)C[C@@H]1CC[C@H]2[C@@H](COC[C@H](O)CN2S(=O)(=O)c2ccc(F)cc2)O1	-1	/	/	/	/	/
CCOCCOC(=O)c1[nH]c2c(c1C)C(=O)CC(c1ccccc1)C2 (stereo not drawn)	0	53*	-2	0	-1	8
COc1ccc([N+](=O)[O-])cc1N(CC(=O)NCCSc1ccc(C)cc1)S(C)(=O)=O	/	-11	-11	1	1	2
CN1c2ccc(-c3cccc(C#N)c3)cc2[C@@H]2[C@@H](CCN2C(=O)CC2CC2)[C@H]1CO	15	/	/	/	/	/
Clc1ccc2c(c1)c1ccccc1n2CN1CCOCC1	1	0	10	-2	31*	-23
Cc1cc2oc(=O)cc(-c3ccccc3)c2c(C)c1-c1ccc(O)cc1	0	/	11	/	5	16
Cc1ccc(CSc2nnc(C(F)(F)F)n2Cc2ccc(F)cc2)cc1	10	1	26	5	38*	-11
CSc1ccccc1NC(=O)Nc1cccc(Cl)c1	-1	1	-4	3	1	119*
CC(Oc1cc2oc(=O)c3c(c2cc1Cl)CCCC3)C(=O)NCc1ccccn1 (stereo not drawn)	10	3	27	-6	0	8
Cc1cccc(Nc2nc(N)nc(CCl)n2)c1C	-1	56*	-2	2	/	6
COc1ccc(N=c2oc3cc(O)ccc3cc2C(=O)NCC2CCCO2)cc1 (stereo not drawn)	0	-3	-5	1	0	4
O=C(CSc1ccc(-c2ccccn2)nn1)NC1CCCCC1	/	3	-6	0	320*	5
C[C@@H]1CN([C@@H](C)CO)C(=O)c2cc(C#CC(C)(C)O)cnc2O[C@H]1CN(C)Cc1cncnc1	-1	/	/	/	/	/
O=Cc1ccc(-c2ccccc2C(=O)O)o1	/	-1	4	-2	-1	13
Cn1c(CNc2ccc(Cl)cc2)nnc1SCc1ccccc1	/	-4	1	-1	143*	-5
N#CC(C#N)=C1C=CC=CN1/C(=C\c1ccco1)C(=O)c1ccc(-c2ccccc2)cc1	/	/	1	4	56*	1
O=C(CCc1ccccc1)NNC(=S)NC(=O)c1ccccc1	0	-1	8	1	314*	3

Screening results from PubChem BioAssay.
